Measurements from PubChem BioAssay AID1159580 (chemical genetic matrix, 2015).
Screen size: about 5,500 compounds; about 2,000 (36%) were called active. Not shown: some 18% with an inconclusive outcome. Cut-off read from the data, not from the text of the source: active = normalized growth mostly below about 0.91 (no sharp cut-off); inconclusive = no clear call, values can overlap the other calls; inactive = mostly above about 0.92. The list shows a part of the results.

Test: chemical genetic growth profiling, strain panel (AID 1159580);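 note: tested at 20 µM; growth read once vehicle control cultures reached saturation at 30 °C; 1 = growth at the plate median or of vehicle wells; lower values mean less growth of the strain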
Settings: growth OD

Measured: normalized growth

COc1ccc(OC)c(C(O)CNC(=O)CN)c1 (stereo not given)
inactive: S. cerevisiae deletion strains, locus YKL009W, strain mrt4, stronger effect = lower value 0.969 | S. cerevisiae deletion strains, locus YKL068W, stronger effect = lower value 0.985 | S. cerevisiae deletion strains, locus YKL085W, strain MDH1 (second series), stronger effect = lower value 0.984 | S. cerevisiae deletion strains, locus YKL085W, strain MDH1, stronger effect = lower value 0.984 | S. cerevisiae deletion strains, locus YKL160W, strain elf1, stronger effect = lower value 1 | S. cerevisiae deletion strains, locus YKL190W, strain CNB1, stronger effect = lower value 0.984 | S. cerevisiae deletion strains, locus YKR001C, strain vps1, stronger effect = lower value 0.96 | S. cerevisiae deletion strains, locus YKR026C, strain gcn3, stronger effect = lower value 1.01 | S. cerevisiae deletion strains, locus YKR091W, strain srl3, stronger effect = lower value 0.996 | S. cerevisiae deletion strains, locus YLL001W, strain dnm1, stronger effect = lower value 1.01 | S. cerevisiae deletion strains, locus YLL026W, stronger effect = lower value 0.999 | S. cerevisiae deletion strains, locus YLL041C, strain sdh2, stronger effect = lower value 0.995 | S. cerevisiae deletion strains, locus YLR027C, strain aat2, stronger effect = lower value 1 | S. cerevisiae deletion strains, locus YLR039C, strain RIC1, stronger effect = lower value 0.966 | S. cerevisiae deletion strains, locus YLR058C, strain SHM2, stronger effect = lower value 0.976 | S. cerevisiae deletion strains, locus YLR102C, strain apc9, stronger effect = lower value 0.982 | S. cerevisiae deletion strains, locus YLR113W, strain HOG1, stronger effect = lower value 1.05 | S. cerevisiae deletion strains, locus YLR221C, strain rsa3, stronger effect = lower value 1 | S. cerevisiae deletion strains, locus YLR258W, strain gsy2, stronger effect = lower value 1 | S. cerevisiae deletion strains, locus YLR262C, strain YPT6 (second series), stronger effect = lower value 1.01 | S. cerevisiae deletion strains, locus YLR262C, strain YPT6, stronger effect = lower value 0.956 | S. cerevisiae deletion strains, locus YLR268W, strain sec22, stronger effect = lower value 0.996 | S. cerevisiae deletion strains, locus YLR320W, strain mms22, stronger effect = lower value 1.03 | S. cerevisiae deletion strains, locus YLR330W, strain CHS5, stronger effect = lower value 1 | S. cerevisiae deletion strains, locus YLR342W, strain FKS1 (second series), stronger effect = lower value 1.04 | S. cerevisiae deletion strains, locus YLR342W, strain FKS1, stronger effect = lower value 1.01 | S. cerevisiae deletion strains, locus YLR357W, strain rsc2, stronger effect = lower value 1.02 | S. cerevisiae deletion strains, locus YLR370C, strain arc18, stronger effect = lower value 1 | S. cerevisiae deletion strains, locus YLR371W, strain rom2, stronger effect = lower value 0.974 | S. cerevisiae deletion strains, locus YLR384C, strain iki3, stronger effect = lower value 1.02 | S. cerevisiae deletion strains, locus YLR418C, strain cdc73, stronger effect = lower value 0.973 | S. cerevisiae deletion strains, locus YML016C, strain PPZ1, stronger effect = lower value 0.99 | S. cerevisiae deletion strains, locus YML032C, strain rad52, stronger effect = lower value 0.959 | S. cerevisiae deletion strains, locus YML120C, strain ndi1, stronger effect = lower value 0.993 | S. cerevisiae deletion strains, locus YML124C, strain tub3, stronger effect = lower value 0.981 | S. cerevisiae deletion strains, locus YMR058W, strain fet3, stronger effect = lower value 1 | S. cerevisiae deletion strains, locus YMR078C, strain ctf18, stronger effect = lower value 0.976 | S. cerevisiae deletion strains, locus YMR125W, strain sto1, stronger effect = lower value 1 | S. cerevisiae deletion strains, locus YMR129W, stronger effect = lower value 1 | S. cerevisiae deletion strains, locus YMR205C, strain PFK2, stronger effect = lower value 1.02 | S. cerevisiae deletion strains, locus YMR223W, strain ubp8, stronger effect = lower value 0.993 | S. cerevisiae deletion strains, locus YMR231W, strain pep5, stronger effect = lower value 1.02 | S. cerevisiae deletion strains, locus YMR263W, strain SAP30, stronger effect = lower value 0.988 | S. cerevisiae deletion strains, locus YMR307W, strain GAS1, stronger effect = lower value 1.05 | S. cerevisiae deletion strains, locus YNL067W, strain RPL9B, stronger effect = lower value 0.971 | S. cerevisiae deletion strains, locus YNL071W, strain lat1, stronger effect = lower value 0.99 | S. cerevisiae deletion strains, locus YNL128W, strain TEP1, stronger effect = lower value 0.983 | S. cerevisiae deletion strains, locus YNL153C, strain GIM3, stronger effect = lower value 0.961 | S. cerevisiae deletion strains, locus YNL183C, strain NPR1, stronger effect = lower value 1 | S. cerevisiae deletion strains, locus YNL209W, strain ssb2, stronger effect = lower value 0.998 | S. cerevisiae deletion strains, locus YNL233W, strain BNI4, stronger effect = lower value 1.01 | S. cerevisiae deletion strains, locus YNL248C, strain rpa49, stronger effect = lower value 0.998 | S. cerevisiae deletion strains, locus YNL250W, strain rad50, stronger effect = lower value 0.968 | S. cerevisiae deletion strains, locus YNL271C, strain bni1, stronger effect = lower value 0.982 | S. cerevisiae deletion strains, locus YNL298W, strain CLA4, stronger effect = lower value 0.986 | S. cerevisiae deletion strains, locus YNL307C, strain MCK1, stronger effect = lower value 0.96 | S. cerevisiae deletion strains, locus YNL322C, strain KRE1 (second series), stronger effect = lower value 0.997 | S. cerevisiae deletion strains, locus YNL322C, strain KRE1, stronger effect = lower value 0.989 | S. cerevisiae deletion strains, locus YNR049C, strain mso1, stronger effect = lower value 1 | S. cerevisiae deletion strains, locus YNR052C, strain pop2, stronger effect = lower value 0.973 | S. cerevisiae deletion strains, locus YOL006C, strain TOP1, stronger effect = lower value 0.933 | S. cerevisiae deletion strains, locus YOL012C, strain htz1 0.916 | S. cerevisiae deletion strains, locus YOL147C, strain pex11, stronger effect = lower value 0.982 | S. cerevisiae deletion strains, locus YOR001W, strain rrp6, stronger effect = lower value 0.996 | S. cerevisiae deletion strains, locus YOR061W, strain CKA2, stronger effect = lower value 0.967 | S. cerevisiae deletion strains, locus YOR069W, strain VPS5, stronger effect = lower value 0.995 | S. cerevisiae deletion strains, locus YOR070C, strain gyp1, stronger effect = lower value 0.997 | S. cerevisiae deletion strains, locus YOR080W, strain dia2, stronger effect = lower value 1.01 | S. cerevisiae deletion strains, locus YOR083W, strain WHI5, stronger effect = lower value 1.01 | S. cerevisiae deletion strains, locus YOR106W, strain vam3, stronger effect = lower value 1.02 | S. cerevisiae deletion strains, locus YOR136W, strain idh2, stronger effect = lower value 0.977 | S. cerevisiae deletion strains, locus YOR144C, strain elg1, stronger effect = lower value 0.99 | S. cerevisiae deletion strains, locus YOR184W, strain ser1, stronger effect = lower value 0.97 | S. cerevisiae deletion strains, locus YOR231W, strain MKK1, stronger effect = lower value 1.05 | S. cerevisiae deletion strains, locus YOR265W, strain rbl2, stronger effect = lower value 0.998 | S. cerevisiae deletion strains, locus YOR270C, strain vph1, stronger effect = lower value 1.03 | S. cerevisiae deletion strains, locus YOR290C, strain snf2, stronger effect = lower value 0.997 | S. cerevisiae deletion strains, locus YOR316C, strain cot1, stronger effect = lower value 0.96 | S. cerevisiae deletion strains, locus YPL051W, strain arl3, stronger effect = lower value 1 | S. cerevisiae deletion strains, locus YPL055C, strain LGE1, stronger effect = lower value 0.94 | S. cerevisiae deletion strains, locus YPL078C, strain atp4, stronger effect = lower value 1.01 | S. cerevisiae deletion strains, locus YPL106C, strain sse1, stronger effect = lower value 1.01 | S. cerevisiae deletion strains, locus YPL240C, strain hsp82, stronger effect = lower value 0.997 | S. cerevisiae deletion strains, locus YPL256C, strain CLN2, stronger effect = lower value 1.01 | S. cerevisiae deletion strains, locus YPR119W, strain clb2, stronger effect = lower value 0.985 | S. cerevisiae deletion strains, locus YPR141C, strain kar3, stronger effect = lower value 0.966 | S. cerevisiae deletion strains, locus YPR163C, strain tif3, stronger effect = lower value 0.983 | S. cerevisiae deletion strains, locus YPR167C, strain met16, stronger effect = lower value 0.98 | S. cerevisiae deletion strains, strain wtn01, stronger effect = lower value 1.01 | S. cerevisiae strains, strain wild type, stronger effect = lower value 0.977
